{
  "source": "the supplement of paper PMC10681739",
  "data": [
    {"target": "T1, ETS1 (UniProt P14921)", "T1 sequence": "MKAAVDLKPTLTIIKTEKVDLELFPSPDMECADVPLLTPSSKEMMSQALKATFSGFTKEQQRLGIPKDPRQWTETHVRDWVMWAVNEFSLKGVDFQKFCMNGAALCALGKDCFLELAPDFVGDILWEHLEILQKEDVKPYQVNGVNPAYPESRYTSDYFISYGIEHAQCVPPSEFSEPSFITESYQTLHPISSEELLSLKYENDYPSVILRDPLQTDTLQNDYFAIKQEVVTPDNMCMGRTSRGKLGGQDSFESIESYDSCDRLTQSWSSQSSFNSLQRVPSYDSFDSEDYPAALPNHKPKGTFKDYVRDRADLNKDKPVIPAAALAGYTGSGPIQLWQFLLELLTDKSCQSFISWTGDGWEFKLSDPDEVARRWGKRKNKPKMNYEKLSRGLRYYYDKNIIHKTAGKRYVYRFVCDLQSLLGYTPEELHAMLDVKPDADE", "assay": "ETS1 binding intensity (PBM fluorescence), ETS1 alone (arbitrary fluorescence units); higher = stronger binding", "conditions": "ETS1 concentration 1 nM; RUNX1 concentration 0 nM", "values": [
      {"sequence": "TGCACGGTAAGCAGGAAGCTGCGGCCGAGCTGAGTC", "ETS1 binding intensity": 2020},
      {"sequence": "CAGGGTGGAAACAGGAAGAGAAACCACACTTAACCT", "ETS1 binding intensity": 1540},
      {"sequence": "ACCAGAAGCACTGCAGGATGTGGTATCAAGACGCCT", "ETS1 binding intensity": 2250},
      {"sequence": "GTTCATCCAGGAAACCCCAACCCAGTGCCGCAGTAT", "ETS1 binding intensity": 538},
      {"sequence": "GACAGGAAGTGACCTCAATTTCCCCGGCCACAGAAA", "ETS1 binding intensity": 2650},
      {"sequence": "CCTAGAACCGGAAGAGAAAGGGGCTGCGGTGCAGCA", "ETS1 binding intensity": 1680},
      {"sequence": "AGGGTGTGGAGGAAGTGGCTTACAACCACTTTGTCT", "ETS1 binding intensity": 1270},
      {"sequence": "CTGCCCAGCCACTTCCTGCCCAACCACAGACTGACA", "ETS1 binding intensity": 2210},
      {"sequence": "CTTAGTGGGGCAGGATGTGGTCAGGGAAGCTGATCT", "ETS1 binding intensity": 4440},
      {"sequence": "TGTGTCACTTCCCTATCTGTTGCGGTTGTTCACTCC", "ETS1 binding intensity": 409},
      {"sequence": "ACTTCACTTCCCAACCTCCCCTGTGGTTAGGTGTGG", "ETS1 binding intensity": 365},
      {"sequence": "CCTCACAGGGACTTCCTTCCCCGCGGTTCAGGAATC", "ETS1 binding intensity": 444},
      {"sequence": "ACAGATCCAAGGAAGCATATCCCGCAAGCAACTGTT", "ETS1 binding intensity": 460},
      {"sequence": "TCCAGGCATTTCCCCCATGTTGGCTCACCGCACTAT", "ETS1 binding intensity": 416},
      {"sequence": "AACAAACCGGATGGGGTTCCCACCCGCAATCTTGTC", "ETS1 binding intensity": 1700},
      {"sequence": "TATGGGGCCGGAAGCCATTCACCACAAACACTGTGT", "ETS1 binding intensity": 2430},
      {"sequence": "CCAAAATTGCCACGGAAACCACATCTTTCAGGCGAG", "ETS1 binding intensity": 486},
      {"sequence": "AGAACAGCAGGAAATAAATACCCACCTCAGGACTGC", "ETS1 binding intensity": 959},
      {"sequence": "ACTGCTTGATTTTCAGGAAGTGGTAAAGTGGCAGGT", "ETS1 binding intensity": 3700},
      {"sequence": "GCTGATAAAACAGGATGTGGTAAAGAAGCCGGCCAA", "ETS1 binding intensity": 5160},
      {"sequence": "GGATTAGAACTGCTTCCTCCTGTGGTTTACCAGAAA", "ETS1 binding intensity": 417},
      {"sequence": "TTTATCATGAATGCAGGATGTGGGCAAACTCGCATC", "ETS1 binding intensity": 2340},
      {"sequence": "CTGTCCGCGACATCCGGGACCTGCGGGACCGCCGAT", "ETS1 binding intensity": 1250},
      {"sequence": "ACCCTACTTCCGTTGCTGTGTTGCGGAGGTGACCTA", "ETS1 binding intensity": 1210},
      {"sequence": "CGAGTAGAGATAGCAGGAAGTGGTTTATTCTGAGGT", "ETS1 binding intensity": 6000},
      {"sequence": "TCCGGAAATAGATAATATCTAGTTAAACCTCAAAAT", "ETS1 binding intensity": 1540},
      {"sequence": "CGGTGGCTTCCGGCCCATGGCGGTGGTTGGTGACTC", "ETS1 binding intensity": 807},
      {"sequence": "CGCCTGCCCCACTTCCGCCCGGACCCGCAGCCCCTA", "ETS1 binding intensity": 2450},
      {"sequence": "ACGTTTCGGGGTTTCCGGGCCAGCGGTTTCGGGCGC", "ETS1 binding intensity": 702},
      {"sequence": "AGGGACCCGGATGTCTGGTCTGCGGCTGCTCCTCTA", "ETS1 binding intensity": 1460},
      {"sequence": "TCTTCAGGCGTCTTTCCGGTGGTGGTCGTTTTTGCT", "ETS1 binding intensity": 1530},
      {"sequence": "AAAGACAGGATGTGGGGGAGTGAGCCACAAGGGCCC", "ETS1 binding intensity": 1160},
      {"sequence": "GCAGCATTTCCTGACTTCTTCGCCCCTGTGGTTGCA", "ETS1 binding intensity": 440},
      {"sequence": "GCCGGTGAGGGCGGAAGTGGTAAGACTGACGTGTCC", "ETS1 binding intensity": 6840},
      {"sequence": "AATATACGGTGAGGATGTGGGCAAAAAACAAAGAGG", "ETS1 binding intensity": 1060},
      {"sequence": "AAACCAGAGGAAGTGGATTCCAACCACAAACCTCAC", "ETS1 binding intensity": 750},
      {"sequence": "TCATATCCGGCAGGAATGGGTTTTGTGGCTTTGTGC", "ETS1 binding intensity": 752},
      {"sequence": "GCCCGCCCCGGAAGTGCAAACTGTGTGGTCTGGCAG", "ETS1 binding intensity": 3980},
      {"sequence": "ACTTTAATAGAGTCCGGATGCGGTTAGGCTGACAGA", "ETS1 binding intensity": 2670},
      {"sequence": "ATCATCTAGGAGACAGGATGTGGTTAGGGTGTTAAA", "ETS1 binding intensity": 6360}
    ]},
    {"target": "RUNX1 (UniProt Q01196)", "sequence (Q01196 whole entry)": "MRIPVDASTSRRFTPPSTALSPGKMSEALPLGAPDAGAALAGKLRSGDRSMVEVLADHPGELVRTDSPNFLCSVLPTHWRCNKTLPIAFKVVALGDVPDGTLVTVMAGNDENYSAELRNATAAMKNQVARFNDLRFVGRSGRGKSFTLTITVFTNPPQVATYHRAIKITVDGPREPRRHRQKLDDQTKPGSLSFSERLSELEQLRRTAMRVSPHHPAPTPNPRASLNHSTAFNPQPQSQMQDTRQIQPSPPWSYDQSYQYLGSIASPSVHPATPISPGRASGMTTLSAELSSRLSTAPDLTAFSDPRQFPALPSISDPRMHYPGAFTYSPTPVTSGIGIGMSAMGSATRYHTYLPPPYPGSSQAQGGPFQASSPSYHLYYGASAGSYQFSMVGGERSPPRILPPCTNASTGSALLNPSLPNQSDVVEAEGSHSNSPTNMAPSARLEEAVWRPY", "assay": "RUNX1 binding intensity (PBM fluorescence), RUNX1 alone (arbitrary fluorescence units); higher = stronger binding", "conditions": "RUNX1 concentration 2 nM; ETS1 concentration 0 nM", "protocol": "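Cooperative gcPBM on 36-bp genomic probes with neighbouring ETS1 and RUNX1 sites. Recombinant human RUNX1 (2 nM) was incubated alone or with ETS1 (25 nM) and detected with anti-RUNX1 antibody plus Alexa488 secondary. Values are medians over 4 replicate spots; the RUNX1+ETS1 data were normalised to the RUNX1-only data. The probes sit in constant array flanks that are not printed.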", "values": [
      {"sequence": "TGCACGGTAAGCAGGAAGCTGCGGCCGAGCTGAGTC", "RUNX1 binding intensity": 687},
      {"sequence": "CAGGGTGGAAACAGGAAGAGAAACCACACTTAACCT", "RUNX1 binding intensity": 845},
      {"sequence": "ACCAGAAGCACTGCAGGATGTGGTATCAAGACGCCT", "RUNX1 binding intensity": 774},
      {"sequence": "GTTCATCCAGGAAACCCCAACCCAGTGCCGCAGTAT", "RUNX1 binding intensity": 895},
      {"sequence": "GACAGGAAGTGACCTCAATTTCCCCGGCCACAGAAA", "RUNX1 binding intensity": 809},
      {"sequence": "CCTAGAACCGGAAGAGAAAGGGGCTGCGGTGCAGCA", "RUNX1 binding intensity": 845},
      {"sequence": "AGGGTGTGGAGGAAGTGGCTTACAACCACTTTGTCT", "RUNX1 binding intensity": 764},
      {"sequence": "CTGCCCAGCCACTTCCTGCCCAACCACAGACTGACA", "RUNX1 binding intensity": 1420},
      {"sequence": "CTTAGTGGGGCAGGATGTGGTCAGGGAAGCTGATCT", "RUNX1 binding intensity": 836},
      {"sequence": "TGTGTCACTTCCCTATCTGTTGCGGTTGTTCACTCC", "RUNX1 binding intensity": 1340},
      {"sequence": "ACTTCACTTCCCAACCTCCCCTGTGGTTAGGTGTGG", "RUNX1 binding intensity": 1040},
      {"sequence": "CCTCACAGGGACTTCCTTCCCCGCGGTTCAGGAATC", "RUNX1 binding intensity": 866},
      {"sequence": "ACAGATCCAAGGAAGCATATCCCGCAAGCAACTGTT", "RUNX1 binding intensity": 797},
      {"sequence": "TCCAGGCATTTCCCCCATGTTGGCTCACCGCACTAT", "RUNX1 binding intensity": 1260},
      {"sequence": "AACAAACCGGATGGGGTTCCCACCCGCAATCTTGTC", "RUNX1 binding intensity": 830},
      {"sequence": "TATGGGGCCGGAAGCCATTCACCACAAACACTGTGT", "RUNX1 binding intensity": 953},
      {"sequence": "CCAAAATTGCCACGGAAACCACATCTTTCAGGCGAG", "RUNX1 binding intensity": 1520},
      {"sequence": "AGAACAGCAGGAAATAAATACCCACCTCAGGACTGC", "RUNX1 binding intensity": 822},
      {"sequence": "ACTGCTTGATTTTCAGGAAGTGGTAAAGTGGCAGGT", "RUNX1 binding intensity": 782},
      {"sequence": "GCTGATAAAACAGGATGTGGTAAAGAAGCCGGCCAA", "RUNX1 binding intensity": 817},
      {"sequence": "GGATTAGAACTGCTTCCTCCTGTGGTTTACCAGAAA", "RUNX1 binding intensity": 923},
      {"sequence": "TTTATCATGAATGCAGGATGTGGGCAAACTCGCATC", "RUNX1 binding intensity": 749},
      {"sequence": "CTGTCCGCGACATCCGGGACCTGCGGGACCGCCGAT", "RUNX1 binding intensity": 765},
      {"sequence": "ACCCTACTTCCGTTGCTGTGTTGCGGAGGTGACCTA", "RUNX1 binding intensity": 844},
      {"sequence": "CGAGTAGAGATAGCAGGAAGTGGTTTATTCTGAGGT", "RUNX1 binding intensity": 784},
      {"sequence": "TCCGGAAATAGATAATATCTAGTTAAACCTCAAAAT", "RUNX1 binding intensity": 786},
      {"sequence": "CGGTGGCTTCCGGCCCATGGCGGTGGTTGGTGACTC", "RUNX1 binding intensity": 770},
      {"sequence": "CGCCTGCCCCACTTCCGCCCGGACCCGCAGCCCCTA", "RUNX1 binding intensity": 1240},
      {"sequence": "ACGTTTCGGGGTTTCCGGGCCAGCGGTTTCGGGCGC", "RUNX1 binding intensity": 937},
      {"sequence": "AGGGACCCGGATGTCTGGTCTGCGGCTGCTCCTCTA", "RUNX1 binding intensity": 756},
      {"sequence": "TCTTCAGGCGTCTTTCCGGTGGTGGTCGTTTTTGCT", "RUNX1 binding intensity": 905},
      {"sequence": "AAAGACAGGATGTGGGGGAGTGAGCCACAAGGGCCC", "RUNX1 binding intensity": 752},
      {"sequence": "GCAGCATTTCCTGACTTCTTCGCCCCTGTGGTTGCA", "RUNX1 binding intensity": 850},
      {"sequence": "GCCGGTGAGGGCGGAAGTGGTAAGACTGACGTGTCC", "RUNX1 binding intensity": 709},
      {"sequence": "AATATACGGTGAGGATGTGGGCAAAAAACAAAGAGG", "RUNX1 binding intensity": 809},
      {"sequence": "AAACCAGAGGAAGTGGATTCCAACCACAAACCTCAC", "RUNX1 binding intensity": 1080},
      {"sequence": "TCATATCCGGCAGGAATGGGTTTTGTGGCTTTGTGC", "RUNX1 binding intensity": 1670},
      {"sequence": "GCCCGCCCCGGAAGTGCAAACTGTGTGGTCTGGCAG", "RUNX1 binding intensity": 867},
      {"sequence": "ACTTTAATAGAGTCCGGATGCGGTTAGGCTGACAGA", "RUNX1 binding intensity": 2000},
      {"sequence": "ATCATCTAGGAGACAGGATGTGGTTAGGGTGTTAAA", "RUNX1 binding intensity": 1070}
    ]}
  ]
}
